By AC50 is commonly meant the concentration at which the activity in the assay is half-maximal.

Test [1] is described as follows: CCTE_Deisenroth_5AR_NBTE_donor: CCTE's 5alpha-reductase NanoBRET Target Engagement Assay […], Deisenroth Lab (AID 2284319). The conditions noted are these: actives raise or lower the signal. A digest of the protocol: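 HEK293T cells were reverse transfected with an SRD5A2-NanoLuc vector for 20 h, exposed to test chemical (8 points, 10 nM - 29.9 uM) for 3 h, then testosterone tracer for 2 h more. Donor luminescence (460 nm) was read; bidirectional fit versus DMSO.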
For orientation: BRET reads energy transfer from a luciferase to a nearby fluorophore.

Test [2] in a line: CCTE_Deisenroth_5AR_NBTE_acceptor: CCTE's 5alpha-reductase NanoBRET Target Engagement Assay - Autofluorescence Screen, Deisenroth Lab (AID 2284321).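 Note: compound fluorescence in the acceptor channel under 460 nm excitation flags autofluorescence artifacts.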 As to conditions: actives raise or lower the signal. In outline:
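Acceptor fluorescence intensity was read as an artifact-detection endpoint. Test chemicals at an assumed nominal 100 uM were excited at 460 nm across three independent runs. Activity was fitted bidirectionally against DMSO.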

In test [3] the test system is SRD5A2 (gene 6716). Nature of the test: CCTE_Deisenroth_5AR_NBTE_ratio: CCTE's 5alpha-reductase NanoBRET Target Engagement Assay - Ratio, Deisenroth Lab (AID 2284322). The conditions noted are these: actives raise or lower the signal. In outline: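 Reverse-transfect HEK293T with pNLF1-C-SRD5A2, express 20 h. Pre-incubate cells with chemical 3 h (8-point series, 10 nM - 29.9 uM, duplicate). Add testosterone tracer, 2 h more. Add substrate/inhibitor, read donor and acceptor emission.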

The nature of test [4]: TAMU_PeakParms_SingleDonor1434_Asystole: Texas A&M University (TAMU) 1.5-hr Human Induced Pluripotent Stem Cell (iPSC)-derived Cardiomyocytes Calcium (Ca+2) Flux Assay for Cardiotoxicity: Asystole (quiescence of beating) (AID 2284328; active = hit-call score of the fitted dose curve at least 0.9, where 1 is the maximum). In outline: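 Average Ca2+-flux peak frequency (beats/s) was recorded in single-donor iPSC-derived cardiomyocytes after 90 min exposure (0.2–100 uM final, 0.5% DMSO). Asystole POD set as EC95 against DMSO, no preprocessing.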

Test [5] in a line: VALA_TUBHUV_Agonist_CellCount: Viability Assessment in the VALA Sciences human Umbilical Vein Endothelial Tubule Formation (TUBHUV) Agonism Assay (AID 2284309; active = hit-call score of the fitted dose curve at least 0.9, where 1 is the maximum). In outline:
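HUVEC co-cultured 1:3 with HDF for 3 days in 10 ng/ml VEGF, then compounds added in VEGF medium for a further 3 days (72 h). Nuclear-stain/CD31 imaging cell count. Positive-direction fit versus 0.1% DMSO vehicle.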

Test [6] is described as follows: VALA_TUBHUV_Antagonist_CellCount: Viability Assessment in the VALA Sciences human Umbilical Vein Endothelial Tubule Formation (TUBHUV) Antagonism Assay (AID 2284310; active = hit-call score of the fitted dose curve at least 0.9, where 1 is the maximum). A digest of the protocol:
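HUVEC co-cultured with HDF (1:3) 3 days in 10 ng/ml VEGF, then 3 days with compounds in VEGF medium. Fixed, nuclear stain and CD31 immunofluorescence, imaged; cell counts fitted versus 0.1% DMSO, loss of signal read as lower viability.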

Test [7] is described as follows: VALA_TUBIPS_Antagonist_TubuleLength: VALA Sciences human iPS-derived Endothelial Tubule Formation (TUBIPS) Antagonist Assay (AID 2284313; active = hit-call score of the fitted dose curve at least 0.9, where 1 is the maximum). In outline:
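Cells grown 3 days with 10 ng/ml VEGF, then exposed to compounds in VEGF medium for another 3 days. After fixation, nuclear stain and CD31 immunofluorescence imaging gave mean total tubule length against 0.1% DMSO; suramin (100 uM) inhibition control.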

Test [8] is described as follows: VALA_MIGHUV2_CellCount: Viability Assessment in the VALA Sciences human Umbilical Vein Endothelial Cell Migration (MIGHUV) Assay, Area of Scratch Wound after Recovery (AID 2284314; active = hit-call score of the fitted dose curve at least 0.9, where 1 is the maximum). In outline:
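Scratch-wounded HUVEC monolayers received test chemical within 30 min, 6-point concentration response in triplicate, 0.1 % DMSO vehicle. After 24 h wound recovery, fixed cells were Hoechst-stained and nuclei imaged; loss of signal versus DMSO indicates reduced viability.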

A short description of test [9]: VALA_MIGHUV1_ScratchOnly_WoundArea: VALA Sciences human Umbilical Vein Endothelial Cell Migration (MIGHUV) Assay, Area of Scratch Wound Inhibited Recovery (AID 2284336; active = hit-call score of the fitted dose curve at least 0.9, where 1 is the maximum). A digest of the protocol: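 HUVEC monolayers (9000 cells/well) were scratched after 24 h, dosed within 30 min (six concentrations, triplicate, 0.1% DMSO), allowed 24 h recovery, then fixed. Hoechst-stained nuclei in the wound imaged; cytochalasin D as reference.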

For test [10], the system named is Brachyury (BRA) Protein Expression, Deisenroth Lab, TBXT (gene 6862). Put plainly: CCTE_Deisenroth_DEVTOX-GLR_legacy_Bra: (Legacy) CCTE's DevTox GLR-Endo Assay Evaluation of Brachyury (BRA) Protein Expression, Deisenroth Lab (AID 2284329). In outline: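 Human pluripotent RUES2-GLR line was exposed twice during 48 h differentiation to a 10-point series, 1 nM - 200 uM. Fraction of Bra-positive cells was scored by imaging against pluripotent baseline and fitted after 0.2% DMSO subtraction.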

Test [11] is described as follows: VALA_MIGHUV2_Bcatenin: VALA Sciences human Umbilical Vein Endothelial Cell Migration (MIGHUV) Assay, Nuclear Translocation of beta-Catenin after Recovery (AID 2284315; active = hit-call score of the fitted dose curve at least 0.9, where 1 is the maximum). A digest of the protocol: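 HUVEC (4000 cells/well) scratch-wounded, dosed within 30 min over 6 concentrations in triplicate, recovered 24 h. After fixation, Hoechst and anti-beta-catenin immunofluorescence imaged for nuclear CTNB. Gain of signal versus 0.1% DMSO.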

Test [12] is described as follows: VALA_MIGHUV2_WoundArea: VALA Sciences human Umbilical Vein Endothelial Cell Migration (MIGHUV) Assay, Area of Scratch Wound after Recovery (AID 2284316; active = hit-call score of the fitted dose curve at least 0.9, where 1 is the maximum). In outline:
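HUVEC seeded at 9000 cells/well, scratched after 24 h; test chemical added within 30 min, 6-point concentration response in triplicate (0.1% DMSO vehicle). After 24 h wound recovery, cells fixed and Hoechst-stained nuclei in wound area imaged; Cytochalasin D reference control.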

Test [13] can be described thus: VALA_TUBIPS_Antagonist_CellCount: Viability Assessment in the VALA Sciences human iPS-derived Endothelial Tubule Formation (TUBIPS) Antagonism Assay (AID 2284335; active = hit-call score of the fitted dose curve at least 0.9, where 1 is the maximum).

Inconclusive results are not listed. A structure can be active in one record and inactive in another. Active and inactive are the calls of the source. Rule for the calls, unless noted: active = hit-call score of the fitted dose curve at least 0.9, where 1 is the maximum; inactive = score below 0.9.

Take `CCN(CC)C(=O)c1cc(S(=O)(=O)Cc2ccccc2)c(N2CCC(c3ccccc3)CC2)cc1N(CC)CCN(C)C`: the figures for the concentration at half-maximal activity (AC50) in test [1] and in test [3] were 10 µM (active) and 17.3 µM (active), respectively. The result in [1], in [2] and in [3] was inactive.
For `O=c1c(-c2ccc(O)cc2)coc2cc(O)cc(O)c12`, the compound was classed as inactive in test [1], in test [2] and in test [3].
Take `c1ccc2ccccc2c1`: the outcome in [4] was inactive.
As for `O=C(Nc1ccc(Cl)cc1)Nc1ccc(Cl)c(Cl)c1`, the outcome in test [5], in test [6], in test [7], in test [8] and in [9] was inactive.
In the case of `COc1cc(C(=O)NC2CCN(C)CC2)ccc1Nc1ncc2c(n1)N(C1CCCC1)CC(F)(F)C(=O)N2C`, the result in test [1], in test [2] and in [3] was inactive.
As to `NCc1cccc(C2CCN(C(=O)c3ccc(C#Cc4ccccc4F)o3)CC2)c1`, the outcome in [1], in [2] and in test [3] was inactive.
As to `CO[C@H]1/C=C/O[C@@]2(C)Oc3c(C)c(O)c4c(O)c(c(/C=N/N5CCN(C)CC5)c(O)c4c3C2=O)NC(=O)/C(C)=C\C=C\[C@H](C)[C@H](O)[C@@H](C)[C@@H](O)[C@@H](C)[C@H](OC(C)=O)[C@@H]1C`, the AC50 in test [1] is 50 µM (active); in [3], 54.3 µM (active); in test [10], 89.7 µM (active). For the same compound, the result in test [2] was inactive.
As to `CN1C(=O)CC[C@H]1c1cccnc1`, the compound was classed as inactive in [1], in test [2] and in test [3].
`CCCCCCCCOC(=O)c1cc(O)c(O)c(O)c1`: the concentration at half-maximal activity (AC50) in test [5] is 76.4 µM (active); in [11], 79.9 µM (active); in test [1], 74.7 µM (active); in [2], 61.4 µM (active); in [3], 1.59 µM (active). Besides, the compound was classed as inactive in [7], in test [8], in test [12] and in test [13].
In the case of `CN1C(=O)N(c2ccccc2Br)Cc2cnc(Nc3ccc4c(c3)OCC(CO)O4)nc21` (centres undefined), the compound was classed as inactive in test [1], in [2] and in [3].
